Reference: publication PMC7862700, “An all-to-all approach to the identification of sequence-specific readers for epigenetic DNA modifications on cytosine”

Key:
Assay in all cases: DAPPL (digital affinity profiling via proximity ligation, sequencing); 10 mM Tris-HCl pH 7.5, 50 mM NaCl, 1 mM DTT, 4% glycerol, room temperature, 30 min; GST-TFs on glutathione beads, 16-mer random dsDNA library, 0.1% formaldehyde crosslink after washing; high values mean tight binding
Details in all cases: protein: recombinant; tags: N-terminal GST; dsDNA, one strand shown
[1] = biological target: T1, FLI1 (Homo sapiens, UniProt Q01543 1-452)
T1 sequence: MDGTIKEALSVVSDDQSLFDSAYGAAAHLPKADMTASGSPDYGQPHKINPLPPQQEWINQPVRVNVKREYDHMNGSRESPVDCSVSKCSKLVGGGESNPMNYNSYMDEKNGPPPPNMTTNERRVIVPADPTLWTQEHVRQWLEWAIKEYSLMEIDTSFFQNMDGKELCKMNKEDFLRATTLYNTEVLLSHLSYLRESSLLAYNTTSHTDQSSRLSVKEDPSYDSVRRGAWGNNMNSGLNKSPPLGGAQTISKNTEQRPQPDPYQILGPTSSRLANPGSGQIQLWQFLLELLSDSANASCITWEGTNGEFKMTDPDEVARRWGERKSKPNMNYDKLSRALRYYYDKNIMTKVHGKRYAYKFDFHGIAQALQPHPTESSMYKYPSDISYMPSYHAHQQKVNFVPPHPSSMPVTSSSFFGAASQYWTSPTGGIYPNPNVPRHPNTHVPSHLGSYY
How it was run: (§1)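 Yeast served to express human transcription factors as GST fusions, which were then captured on glutathione beads and labelled with DNA barcodes. Pooled with a tag-only sample, they were incubated with 200 nmole of a 16-mer random double-stranded DNA library for 30 min at room temperature in Tris/NaCl/DTT/glycerol buffer, washed, crosslinked with 0.1% formaldehyde, ligated by proximity, amplified by PCR and sequenced. Dividing each hexamer's read frequency for a factor by its frequency for the tag-only sample gives the binding signal.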

[2] = biological target: T2, ELK1 (Homo sapiens, UniProt P19419 1-428)
T2 sequence: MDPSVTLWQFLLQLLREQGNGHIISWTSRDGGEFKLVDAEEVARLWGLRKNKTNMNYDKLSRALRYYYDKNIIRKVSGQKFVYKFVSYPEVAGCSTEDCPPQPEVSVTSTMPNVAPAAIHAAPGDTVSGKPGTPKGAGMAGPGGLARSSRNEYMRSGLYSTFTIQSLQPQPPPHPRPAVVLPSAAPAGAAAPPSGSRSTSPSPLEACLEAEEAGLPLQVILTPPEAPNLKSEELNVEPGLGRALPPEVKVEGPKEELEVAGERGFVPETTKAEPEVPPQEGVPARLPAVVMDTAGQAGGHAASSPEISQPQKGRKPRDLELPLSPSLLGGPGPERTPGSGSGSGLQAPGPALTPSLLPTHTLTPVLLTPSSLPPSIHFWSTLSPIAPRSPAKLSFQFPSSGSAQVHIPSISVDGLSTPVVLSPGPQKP
How it was run: as §1

[3] = biological target: T3, ERG (Homo sapiens, UniProt P11308 1-479)
T3 sequence: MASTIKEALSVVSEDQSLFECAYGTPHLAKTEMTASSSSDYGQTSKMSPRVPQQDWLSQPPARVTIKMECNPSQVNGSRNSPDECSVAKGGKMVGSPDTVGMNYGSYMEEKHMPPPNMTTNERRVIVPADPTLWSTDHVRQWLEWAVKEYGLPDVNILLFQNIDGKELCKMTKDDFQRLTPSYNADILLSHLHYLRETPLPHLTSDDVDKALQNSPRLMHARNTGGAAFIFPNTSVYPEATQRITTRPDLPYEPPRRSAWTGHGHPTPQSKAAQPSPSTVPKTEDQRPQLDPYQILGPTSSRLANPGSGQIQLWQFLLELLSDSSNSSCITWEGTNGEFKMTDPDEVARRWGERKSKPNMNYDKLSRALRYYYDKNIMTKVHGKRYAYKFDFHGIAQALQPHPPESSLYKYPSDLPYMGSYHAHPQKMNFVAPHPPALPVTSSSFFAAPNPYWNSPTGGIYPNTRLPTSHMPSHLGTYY
How it was run: as §1

[4] = biological target: ELF1 (Homo sapiens, UniProt P32519 1-619)
How it was run: as §1

[5] = biological target: T4, EHF (Homo sapiens, UniProt Q9NZC4 1-300)
T4 sequence: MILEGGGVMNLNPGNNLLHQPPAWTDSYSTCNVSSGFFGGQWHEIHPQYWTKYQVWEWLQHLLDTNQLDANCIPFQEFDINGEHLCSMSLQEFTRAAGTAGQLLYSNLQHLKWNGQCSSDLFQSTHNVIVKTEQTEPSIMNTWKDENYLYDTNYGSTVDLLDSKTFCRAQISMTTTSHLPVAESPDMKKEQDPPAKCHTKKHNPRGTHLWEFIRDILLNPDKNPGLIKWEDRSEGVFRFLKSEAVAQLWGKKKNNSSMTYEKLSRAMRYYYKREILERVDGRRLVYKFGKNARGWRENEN
How it was run: as §1

[6] = biological target: T5, SPIC (Homo sapiens, UniProt Q8N5J4 1-248)
T5 sequence: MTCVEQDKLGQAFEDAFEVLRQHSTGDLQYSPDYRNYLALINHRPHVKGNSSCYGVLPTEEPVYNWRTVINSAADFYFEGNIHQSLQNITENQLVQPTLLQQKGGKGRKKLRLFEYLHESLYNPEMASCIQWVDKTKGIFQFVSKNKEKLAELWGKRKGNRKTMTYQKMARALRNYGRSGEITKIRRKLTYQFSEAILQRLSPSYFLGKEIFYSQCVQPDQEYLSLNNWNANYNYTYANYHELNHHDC
How it was run: as §1

[7] = biological target: ELF4 (Homo sapiens, UniProt Q99607 1-663)
How it was run: as §1

[8] = biological target: T6, ELK4 (Homo sapiens, UniProt P28324-2 1-405)
T6 sequence: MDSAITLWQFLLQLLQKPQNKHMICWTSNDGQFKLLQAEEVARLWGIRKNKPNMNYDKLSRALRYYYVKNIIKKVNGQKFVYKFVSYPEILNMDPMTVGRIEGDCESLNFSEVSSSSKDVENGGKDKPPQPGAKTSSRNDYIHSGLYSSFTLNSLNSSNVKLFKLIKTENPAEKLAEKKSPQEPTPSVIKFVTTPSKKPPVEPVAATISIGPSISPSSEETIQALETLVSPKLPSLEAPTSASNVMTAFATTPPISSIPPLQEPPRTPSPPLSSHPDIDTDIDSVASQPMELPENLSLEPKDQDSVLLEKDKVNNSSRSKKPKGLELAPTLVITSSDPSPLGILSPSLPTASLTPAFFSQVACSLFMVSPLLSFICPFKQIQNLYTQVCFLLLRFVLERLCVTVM
How it was run: as §1

[9] = biological target: T7, ERF (Homo sapiens, UniProt P50548 1-548)
T7 sequence: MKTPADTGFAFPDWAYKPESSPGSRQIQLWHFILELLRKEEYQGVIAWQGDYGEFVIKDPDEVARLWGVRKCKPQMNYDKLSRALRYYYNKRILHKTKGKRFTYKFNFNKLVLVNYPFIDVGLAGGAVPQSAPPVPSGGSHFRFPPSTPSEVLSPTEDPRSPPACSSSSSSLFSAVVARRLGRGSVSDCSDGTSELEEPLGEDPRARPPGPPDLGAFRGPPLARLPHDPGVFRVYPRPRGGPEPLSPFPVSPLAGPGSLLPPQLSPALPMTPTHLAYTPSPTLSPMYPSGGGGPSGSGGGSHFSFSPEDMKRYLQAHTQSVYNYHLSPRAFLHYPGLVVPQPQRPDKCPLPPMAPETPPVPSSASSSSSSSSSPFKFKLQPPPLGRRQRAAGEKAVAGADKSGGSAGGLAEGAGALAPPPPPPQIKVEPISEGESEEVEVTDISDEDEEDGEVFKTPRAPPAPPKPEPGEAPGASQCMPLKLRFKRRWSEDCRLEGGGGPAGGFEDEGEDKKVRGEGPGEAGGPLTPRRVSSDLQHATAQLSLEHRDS
How it was run: as §1

[10] = biological target: T8, ETV3L (Homo sapiens, UniProt Q6ZN32 1-361)
T8 sequence: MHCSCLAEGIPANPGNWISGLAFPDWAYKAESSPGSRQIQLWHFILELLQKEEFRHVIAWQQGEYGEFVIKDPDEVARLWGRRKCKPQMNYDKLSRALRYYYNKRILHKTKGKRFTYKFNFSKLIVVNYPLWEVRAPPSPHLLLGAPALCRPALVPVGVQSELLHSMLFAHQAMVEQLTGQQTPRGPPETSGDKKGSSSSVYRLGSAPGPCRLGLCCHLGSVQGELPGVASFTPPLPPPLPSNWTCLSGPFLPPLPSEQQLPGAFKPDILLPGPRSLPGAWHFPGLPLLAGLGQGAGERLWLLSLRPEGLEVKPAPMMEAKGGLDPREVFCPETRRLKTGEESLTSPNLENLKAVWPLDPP
How it was run: as §1

[11] = biological target: T9, ETV3 (Homo sapiens, UniProt P41162-2 1-143)
T9 sequence: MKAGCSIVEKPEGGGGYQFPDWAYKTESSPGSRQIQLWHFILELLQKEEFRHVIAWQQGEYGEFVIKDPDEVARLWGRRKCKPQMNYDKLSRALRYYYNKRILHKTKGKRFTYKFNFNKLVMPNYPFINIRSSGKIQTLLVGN
How it was run: as §1

Sequence of ELF4 (Q99607 whole entry): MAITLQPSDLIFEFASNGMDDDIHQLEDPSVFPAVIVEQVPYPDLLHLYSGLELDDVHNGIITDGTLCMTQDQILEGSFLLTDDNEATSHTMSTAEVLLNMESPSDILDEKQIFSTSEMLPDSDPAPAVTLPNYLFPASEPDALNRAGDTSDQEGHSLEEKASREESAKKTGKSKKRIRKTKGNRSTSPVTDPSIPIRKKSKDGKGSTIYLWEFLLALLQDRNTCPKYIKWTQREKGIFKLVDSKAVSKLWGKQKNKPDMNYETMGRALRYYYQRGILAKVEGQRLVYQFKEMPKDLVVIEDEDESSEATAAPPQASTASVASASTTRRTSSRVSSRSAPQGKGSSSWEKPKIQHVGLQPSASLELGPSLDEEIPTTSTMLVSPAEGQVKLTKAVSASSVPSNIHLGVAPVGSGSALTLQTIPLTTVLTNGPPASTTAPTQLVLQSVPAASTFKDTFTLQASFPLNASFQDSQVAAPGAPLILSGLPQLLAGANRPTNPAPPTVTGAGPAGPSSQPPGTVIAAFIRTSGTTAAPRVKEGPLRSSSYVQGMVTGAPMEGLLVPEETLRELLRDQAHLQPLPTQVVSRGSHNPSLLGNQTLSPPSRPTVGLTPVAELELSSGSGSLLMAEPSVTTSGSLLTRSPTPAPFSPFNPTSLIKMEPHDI
Sequence of ELF1 (P32519 whole entry): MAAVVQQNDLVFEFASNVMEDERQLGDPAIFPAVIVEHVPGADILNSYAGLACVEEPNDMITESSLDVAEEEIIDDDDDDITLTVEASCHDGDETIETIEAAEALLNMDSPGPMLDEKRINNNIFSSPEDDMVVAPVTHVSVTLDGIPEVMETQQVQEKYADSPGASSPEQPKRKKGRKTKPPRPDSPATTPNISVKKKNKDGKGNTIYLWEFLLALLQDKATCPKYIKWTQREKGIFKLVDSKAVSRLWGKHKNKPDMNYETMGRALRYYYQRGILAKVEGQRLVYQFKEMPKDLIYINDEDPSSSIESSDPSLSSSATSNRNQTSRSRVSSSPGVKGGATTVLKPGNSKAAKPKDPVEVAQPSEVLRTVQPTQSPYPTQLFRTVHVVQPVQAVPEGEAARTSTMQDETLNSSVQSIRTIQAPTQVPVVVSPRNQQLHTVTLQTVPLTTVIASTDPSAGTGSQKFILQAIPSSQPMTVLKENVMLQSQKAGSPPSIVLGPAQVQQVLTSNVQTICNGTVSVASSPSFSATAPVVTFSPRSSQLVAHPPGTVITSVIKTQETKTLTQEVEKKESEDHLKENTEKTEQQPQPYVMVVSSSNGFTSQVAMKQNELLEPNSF

## CGCCAT
[1]
  binding signal: 1.08 fold enrichment (6-mer frequency, TF over GST control)
[2]
  binding signal: 1.01 fold enrichment (6-mer frequency, TF over GST control)
[3]
  binding signal: 1.02 fold enrichment (6-mer frequency, TF over GST control)
[4]
  binding signal: 1.02 fold enrichment (6-mer frequency, TF over GST control)
[5]
  binding signal: 1.01 fold enrichment (6-mer frequency, TF over GST control)
[6]
  binding signal: 1.06 fold enrichment (6-mer frequency, TF over GST control)
[7]
  binding signal: 1.12 fold enrichment (6-mer frequency, TF over GST control)
[8]
  binding signal: 1.1 fold enrichment (6-mer frequency, TF over GST control)
[9]
  binding signal: 1.08 fold enrichment (6-mer frequency, TF over GST control)
[10]
  binding signal: 1.08 fold enrichment (6-mer frequency, TF over GST control)
[11]
  binding signal: 1.02 fold enrichment (6-mer frequency, TF over GST control)
